This passage reports Potency results from PubChem BioAssay (Tox21).

A short description of assay [1]: qHTS assay to identify small molecule antagonists of the thyroid receptor (TR) signaling pathway (AID 743065). Note: nearly all actives have a fitted effect of over 55% in size. Note: potency is the fitted concentration of half-maximal effect. The essentials:
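Antagonism measured as loss of luciferase signal in GH3 cells stably carrying a TRE-luciferase reporter, co-treated with compound and T3 (1 nM final) for 23.5 h at 37 C. Viability was read in the same well by CellTiter-Fluor.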

The test system of assay [2] is thyroid hormone receptor (rat, GH3 cells). The assay can be described thus: qHTS assay to identify small molecule agonists of the thyroid receptor (TR) signaling pathway (AID 743066; calls by dose curve).
The nature of assay [3]: qHTS assay to identify small molecule antagonists of the estrogen receptor alpha (ER-alpha) signaling pathway - cell viability counter screen (AID 743074; calls by dose curve;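 note: HEK293 cells carrying ER-alpha-UAS-bla reporter stimulated with 17beta-estradiol; nearly all actives have a fitted effect of over 45% in size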; note: potency is the fitted concentration of half-maximal effect).
Assay [4] in a line: qHTS assay to identify small molecule antagonists of the estrogen receptor alpha (ER-alpha) signaling pathway using the BG1 cell line - cell viability counter screen (AID 743081;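 note: compound given together with 17beta-estradiol as the ER stimulus; nearly all actives have a fitted effect of over 45% in size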; note: potency is the fitted concentration of half-maximal effect). (In qHTS, concentration-response curves come from the screen itself.)
The target of a further assay is Aromatase (Homo sapiens) (UniProt P11511). The assay can be described thus: qHTS assay to identify aromatase inhibitors (AID 743083). Note: nearly all actives have a fitted effect of over 55% in size. Note: potency is the fitted concentration of half-maximal effect.
The nature of assay [5]: qHTS assay to identify aromatase inhibitors - cell viability counter screen (AID 743084).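 Note: cells stimulated with testosterone during compound exposure; nearly all actives have a fitted effect of over 55% in size.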 Note: potency is the fitted concentration of half-maximal effect.
A short description of assay [6]: qHTS assay to identify small molecule that activate the aryl hydrocarbon receptor (AhR) signaling pathway - cell viability counter screen (AID 743086). Note: nearly all actives have a fitted effect of over 45% in size. Note: potency is the fitted concentration of half-maximal effect. The gist of the method: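 Cytotoxicity counter screen: CellTiter-Fluor signal (30 min, 37 C) in 4000 HepG2 cells/well carrying the DRE-luciferase reporter, following 24 h compound exposure at 37 C.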
Assay [7] has as its target Peroxisome proliferator-activated receptor gamma (Homo sapiens) (UniProt P37231). The assay is described as follows: qHTS assay to identify small molecule agonists of the peroxisome proliferator-activated receptor gamma (PPARg) signaling pathway (AID 743094; active = well fitted activation curve with a large enough effect in the signal ratio in the repeat runs, not every such curve was filed as active; inconclusive = weak or mixed curves, or effect the other way; inactive = no such curve, though single readings can be large or run the other way; the % refers to the signal ratio; note: potency is the fitted concentration of half-maximal effect). The essentials:
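Quantitative HTS agonist mode: stable HEK293H line with UAS-beta-lactamase reporter under PPARg control, 17 h compound exposure at 37C, fluorescence after 1 h FRET substrate loading at room temperature.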

For assay [8] the target is unchanged. The assay is described as follows: qHTS assay to identify small molecule antagonists of the peroxisome proliferator-activated receptor gamma (PPARg) signaling pathway (AID 743191; calls by dose curve; note: series mostly up to about 63 µM; nearly all actives have a fitted effect of over 30% in size). The gist of the method: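 Beta-lactamase reporter under UAS control in HEK293H PPARg-bla cells; compound treatment 17 h at 37C. Read-out: fluorescence intensity after 1 h room-temperature incubation with LiveBLAzer B/G FRET substrate.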

Assay [9] can be described thus: qHTS assay to identify small molecule antagonists of the peroxisome proliferator-activated receptor gamma (PPARg) signaling pathway - cell viability counter screen (AID 743194). Note: nearly all actives have a fitted effect of over 55% in size. Note: potency is the fitted concentration of half-maximal effect. The essentials:
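Viability was measured as CellTiter-Glo luminescence in GeneBLAzer PPARg UAS-bla HEK293H cells. These cells had been exposed 17 h at 37 C to compounds together with rosiglitazone at 50 nM final, with the beta-lactamase readout taken in the same wells.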

The nature of assay [10]: qHTS assay for small molecule agonists of the antioxidant response element (ARE) signaling pathway (AID 743202; active = well fitted activation curve with a large enough effect in the signal ratio in the repeat runs, not every such curve was filed as active; inconclusive = weak or mixed curves, or effect the other way; inactive = no such curve, though single readings can be large or run the other way; the % refers to the signal ratio; note: potency is the fitted concentration of half-maximal effect). The essentials:
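An ARE-responsive beta-lactamase gene stably integrated in HepG2 cells serves as reporter. After 5 h plating and 16 h compound incubation at 37 C, fluorescence of the B/G FRET substrate was measured.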

The nature of assay [11]: qHTS assay for small molecule agonists of the antioxidant response element (ARE) signaling pathway - cell viability counter screen (AID 743203; calls by dose curve; note: nearly all actives have a fitted effect of over 55% in size). The essentials:
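Seeded at 2,000 cells/well, ARE-bla HepG2 cells were incubated 5 hrs before compound addition. After 16 hrs of treatment at 37C with 5% CO2, CellTiter-Glo reagent was added and luminescence read 30 min later.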

Assay [12] can be described thus: qHTS assay for small molecule activators of the heat shock response signaling pathway - cell viability counter screen (AID 743209). Note: nearly all actives have a fitted effect of over 50% in size. Note: potency is the fitted concentration of half-maximal effect. The essentials:
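First, HSE-bla HeLa cells were seeded at 1500 cells/well and kept overnight at 37 C. Next, compounds were pinned in and incubated 5 h. After the FRET substrate step, CellTiter-Glo was added and luminescence read 30 min later.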

The nature of assay [13]: qHTS assay for small molecule activators of the heat shock response signaling pathway (AID 743210; active = well fitted activation curve with a large enough effect in the signal ratio in the repeat runs, with a control signal flat, not every such curve was filed as active; inconclusive = weak or mixed curves; the % refers to the signal ratio;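 note: HeLa cells with beta-lactamase reporter driven by heat shock elements; series mostly up to about 63 µM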). The essentials:
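In HSE-bla HeLa cells, 5 h compound incubation (37 C) precedes addition of LiveBLAzer B/G substrate; after 2.5 h at room temperature, fluorescence intensity indicates reporter induction.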

Assay [14] in a line: qHTS assay to identify small molecule agonists of the peroxisome proliferator-activated receptor delta (PPARd) signaling pathway - cell viability counter screen (AID 743211). Note: nearly all actives have a fitted effect of over 55% in size. Note: potency is the fitted concentration of half-maximal effect. The essentials:
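PPARd-bla HEK293H cells (3000/well) were pre-incubated 5 h at 37 C, then exposed to compound for 17 h at 37 C. After 2 h with LiveBLAzer substrate, CellTiter-Glo was added to the same wells; luminescence read after 30 min at room temperature.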

The target in assay [15] is Aryl hydrocarbon receptor (Homo sapiens) (UniProt P35869). The assay is described as follows: qHTS assay to identify small molecule that activate the aryl hydrocarbon receptor (AhR) signaling pathway (AID 743085).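 For activation: HG2L7.5c1 human HepG2 liver cells with stably integrated DRE-driven firefly reporter; series mostly up to about 70 µM.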 Note: nearly all actives have a fitted effect of over 15% in size. Note: potency is the fitted concentration of half-maximal effect. The gist of the method:
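HepG2 cells stably carrying a 20-DRE firefly luciferase reporter (HG2L7.5c1) treated with compound for 24 hr at 37C. Luciferase read by ONE-Glo luminescence, with CellTiter-Fluor viability read first.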

Assay [16] deals with Estrogen receptor (Homo sapiens) (UniProt P03372). The assay is described as follows: qHTS assay to identify small molecule agonists of the estrogen receptor alpha (ER-alpha) signaling pathway (AID 743075; calls by dose curve;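 note: HEK293 GripTite cells with ER-alpha and UAS-driven beta-lactamase reporter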; note: potency is the fitted concentration of half-maximal effect).
Assay [17] is described as follows: qHTS assay to identify small molecule antagonists of the estrogen receptor alpha (ER-alpha) signaling pathway using the BG1 cell line (AID 743080; calls by dose curve;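 note: BG1 cells stimulated with 17beta-estradiol alongside compound; nearly all actives have a fitted effect of over 25% in size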; note: potency is the fitted concentration of half-maximal effect). The gist of the method: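 Quantitative HTS on the Tox21 10K library: BG1 cells with endogenous ER-alpha and ERE-luciferase reporter, 17beta-estradiol stimulation, 21.5 h compound exposure, luminescence endpoint with parallel fluorescence cytotoxicity counter-read.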

Assay [18] concerns the target Estrogen receptor (Homo sapiens) (UniProt P03372). The assay is described as follows: qHTS assay to identify small molecule agonists of the estrogen receptor alpha (ER-alpha) signaling pathway using the BG1 cell line (AID 743079). Note: nearly all actives have a fitted effect of over 20% in size. Note: potency is the fitted concentration of half-maximal effect.

Several values for one entry are separate records, joined by “and”; a condition that tells them apart may be missing. Equal entries are not always repeated. Where a structure was tested more than once in an assay, its records may differ in their call. Activity calls are given as the source filed them. Unless noted, calls come from the whole dose curve; as a rule, active = well fitted curve in the direction sought with a large enough effect in the repeat runs; inconclusive = weak or mixed curves; inactive = no such curve, though single readings can be large; an effect the other way counts as inactive or inconclusive.

Aryl hydrocarbon receptor (Homo sapiens), sequence (P35869 whole entry, looked up): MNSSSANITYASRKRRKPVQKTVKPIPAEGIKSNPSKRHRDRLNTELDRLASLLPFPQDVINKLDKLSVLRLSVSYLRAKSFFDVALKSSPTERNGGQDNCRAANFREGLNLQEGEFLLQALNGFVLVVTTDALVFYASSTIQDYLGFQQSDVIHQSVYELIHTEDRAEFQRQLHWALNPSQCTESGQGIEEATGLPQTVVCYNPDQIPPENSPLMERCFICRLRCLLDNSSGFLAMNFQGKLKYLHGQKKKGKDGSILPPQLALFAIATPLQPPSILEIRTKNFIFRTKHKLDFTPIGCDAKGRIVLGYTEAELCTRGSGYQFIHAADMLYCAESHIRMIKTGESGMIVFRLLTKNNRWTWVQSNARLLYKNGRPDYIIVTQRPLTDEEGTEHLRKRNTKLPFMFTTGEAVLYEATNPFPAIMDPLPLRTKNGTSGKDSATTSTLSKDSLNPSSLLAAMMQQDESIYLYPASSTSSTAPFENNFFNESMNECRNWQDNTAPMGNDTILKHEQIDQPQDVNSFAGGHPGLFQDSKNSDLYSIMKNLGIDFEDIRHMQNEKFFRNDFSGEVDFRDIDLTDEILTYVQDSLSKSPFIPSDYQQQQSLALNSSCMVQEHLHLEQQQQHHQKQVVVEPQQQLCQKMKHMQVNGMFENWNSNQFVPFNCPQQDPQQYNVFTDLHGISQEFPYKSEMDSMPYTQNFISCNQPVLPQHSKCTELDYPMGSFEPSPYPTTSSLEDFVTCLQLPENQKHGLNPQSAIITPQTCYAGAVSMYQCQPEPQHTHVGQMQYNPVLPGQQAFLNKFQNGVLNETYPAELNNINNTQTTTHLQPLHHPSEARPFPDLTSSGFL
Estrogen receptor (Homo sapiens), sequence (P03372 whole entry, looked up): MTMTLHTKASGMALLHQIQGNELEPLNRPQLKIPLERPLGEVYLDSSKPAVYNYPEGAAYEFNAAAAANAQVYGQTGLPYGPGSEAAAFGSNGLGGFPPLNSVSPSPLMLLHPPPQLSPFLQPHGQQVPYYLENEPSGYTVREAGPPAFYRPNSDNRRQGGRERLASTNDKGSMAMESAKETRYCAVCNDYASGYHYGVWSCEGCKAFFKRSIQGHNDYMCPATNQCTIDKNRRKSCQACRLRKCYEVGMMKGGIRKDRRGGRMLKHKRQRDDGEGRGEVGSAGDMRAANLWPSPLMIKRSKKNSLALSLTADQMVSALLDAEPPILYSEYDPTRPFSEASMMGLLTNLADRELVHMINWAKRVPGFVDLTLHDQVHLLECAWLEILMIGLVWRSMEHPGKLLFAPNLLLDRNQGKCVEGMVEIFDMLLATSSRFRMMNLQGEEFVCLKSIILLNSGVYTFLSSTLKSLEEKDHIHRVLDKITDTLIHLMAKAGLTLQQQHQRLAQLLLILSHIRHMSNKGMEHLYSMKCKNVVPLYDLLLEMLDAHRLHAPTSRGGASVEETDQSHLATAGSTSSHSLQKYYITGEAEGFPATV
Peroxisome proliferator-activated receptor gamma (Homo sapiens), sequence (P37231 whole entry, looked up): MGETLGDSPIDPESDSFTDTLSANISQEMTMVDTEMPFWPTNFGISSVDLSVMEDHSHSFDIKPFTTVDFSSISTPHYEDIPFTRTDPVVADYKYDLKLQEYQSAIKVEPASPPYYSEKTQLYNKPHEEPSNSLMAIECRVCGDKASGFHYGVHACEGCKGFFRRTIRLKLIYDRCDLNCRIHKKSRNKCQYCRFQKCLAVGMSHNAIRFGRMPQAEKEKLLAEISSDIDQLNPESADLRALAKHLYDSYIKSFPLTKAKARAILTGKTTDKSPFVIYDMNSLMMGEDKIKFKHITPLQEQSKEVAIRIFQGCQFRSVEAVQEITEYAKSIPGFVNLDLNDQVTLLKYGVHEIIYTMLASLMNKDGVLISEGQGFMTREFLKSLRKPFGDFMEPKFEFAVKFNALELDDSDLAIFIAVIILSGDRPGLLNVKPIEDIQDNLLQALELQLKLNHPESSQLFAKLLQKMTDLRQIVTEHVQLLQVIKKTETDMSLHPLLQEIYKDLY
Aromatase (Homo sapiens), sequence (P11511 whole entry, looked up): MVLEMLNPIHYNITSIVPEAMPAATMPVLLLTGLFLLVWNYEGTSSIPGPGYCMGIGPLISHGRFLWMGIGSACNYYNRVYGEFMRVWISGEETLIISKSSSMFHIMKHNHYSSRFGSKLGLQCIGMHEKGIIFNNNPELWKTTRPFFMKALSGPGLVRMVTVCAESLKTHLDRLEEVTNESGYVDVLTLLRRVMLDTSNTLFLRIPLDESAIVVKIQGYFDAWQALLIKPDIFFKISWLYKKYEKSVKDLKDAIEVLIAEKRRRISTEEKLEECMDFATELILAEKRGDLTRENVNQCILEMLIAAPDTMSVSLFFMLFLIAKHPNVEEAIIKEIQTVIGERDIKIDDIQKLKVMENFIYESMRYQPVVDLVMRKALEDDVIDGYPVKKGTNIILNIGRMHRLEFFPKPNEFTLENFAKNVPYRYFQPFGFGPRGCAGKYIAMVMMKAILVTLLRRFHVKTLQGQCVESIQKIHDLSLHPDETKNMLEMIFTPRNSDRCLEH

For `O=Cc1ccc(Cl)cc1`, the Potency entry (in assay [1]; in [2]; in assay [3]; in assay [4]; with Aromatase (Homo sapiens); in assay [5]) was “inactive” throughout. The Potency entry in assay [6], in [7], in assay [8], in [9], in [10] and in [11] was “inactive” each time. Besides, the Potency entry in assay [12], in assay [13] and in [14] was “inactive” throughout.

On to `Cc1cccc2n[nH]nc12`, for which the Potency entry in [1], in assay [2], in assay [3], in assay [4], in assay [6] and in assay [9] was “inactive” in each case. The Potency entry in [10], in assay [11], in assay [12], in [13] and in assay [14] was “inactive” each time.

With `CCC(CO)(CO)COCC(CC)(CO)CO`, the Potency entry (in assay [1]; in [2]; in assay [4]; in the assay with Aromatase (Homo sapiens); in assay [5]; in [15]) was “inactive” in each case. Also, the Potency result in assay [6], in [7], in assay [8], in [9], in [10] and in assay [11] was “inactive” each time. In addition, the Potency result in [13] and in assay [14] was “inactive” in each case.

On to `CCc1ccc(C(c2ccc(CC)cc2)C(Cl)Cl)cc1`, for which the Potency entry (in assay [1]; in assay [2]; in assay [16]; in assay [17]; in [4]; with Aromatase (Homo sapiens)) was “inactive” in each case. The Potency entry in assay [5], in [15], in assay [6], in [7], in [8] and in assay [9] was “inactive” throughout. Besides, the Potency result in assay [10], in assay [11], in assay [12], in assay [13] and in assay [14] was “inactive” in each case.

With `C/C=C/c1ccc(OCC)c(O)c1`, the Potency result (in [1]; in assay [2]; in [3]; in assay [4]; with Aromatase (Homo sapiens); in assay [5]) was “inactive” in each case. Moreover, the Potency result in [6], in assay [7], in assay [8], in assay [10], in assay [11] and in [12] was “inactive” throughout. Moreover, the Potency result in assay [13] and in assay [14] was “inactive” each time.

Regarding `O=C(Nc1ccccc1SSc1ccccc1NC(=O)c1ccccc1)c1ccccc1`, the Potency in assay [1] is 21.8 µM (active) and 48.6 µM (active); in assay [18], 27.4 µM (active) and 54.5 µM (active); with Aromatase (Homo sapiens), 13.8 µM (active) and 27.3 µM (active); in assay [5], 15.4 µM (active) and 48.6 µM (active); in assay [15], 30.8 µM (active) and 34.4 µM (active); in assay [14], 19.6 µM (active) and 12.3 µM (active). The Potency entry in assay [2], in assay [4], in assay [6], in assay [9] and in assay [11] was “inactive” in each case.

For `Nc1nc(=S)c2[nH]cnc2[nH]1`, the Potency entry (in [1]; in assay [2]; in assay [4]; with Aromatase (Homo sapiens); in assay [5]; in [6]) was “inactive” throughout. Also, the Potency entry in [8], in assay [12], in [13] and in assay [14] was “inactive” each time. Besides, the Potency in assay [16] was 19 µM [activator] (active) and inactive; in assay [18] it was 21.1 µM (active) and inactive; in assay [17], “inactive and 750 nM (active)”; in assay [15], “inactive and 61.1 µM (active)”; in assay [9], 2.98 µM (active); in assay [10], 4.73 µM (active).

Turning to `CC[C@H]1CN2CCc3cc(OC)c(OC)cc3[C@@H]2C[C@@H]1C[C@H]1NCCc2cc(OC)c(OC)cc21`, the Potency in [1] was 37.6 nM (active) and 38.7 nM (active); in assay [4], 9.72 µM (active); with Aromatase (Homo sapiens), 237 nM (active) and 244 nM (active); in [5], 9.72 µM (active); in assay [12], 2.46 µM (active) and 10.6 µM (active); in [14], 43.8 µM (active). For the same compound, the Potency result in [2], in assay [3], in assay [15] and in [13] was “inactive” in each case.

On to `O=C(O)c1cn(-c2ccc(F)cc2)c2cc(N3CCNCC3)c(F)cc2c1=O`, for which the Potency entry (in assay [1]; in assay [2]; in [3]; in assay [4]; in the assay with Aromatase (Homo sapiens); in assay [5]) was “inactive” throughout. In addition, the Potency result in [15], in [6], in assay [7], in assay [9], in [10] and in assay [11] was “inactive” in each case. The Potency result in [13] and in assay [14] was “inactive” throughout.

Take `CN(C)c1ccc(C(=C2C=CC(=[N+](C)C)C=C2)c2ccccc2)cc1`: the Potency in [1] was 6.68 µM (active) and 48.6 nM (active); in assay [3] it was 1.1 µM (active); in assay [4], “inactive and 9.69 µM (active)”; in the assay with Aromatase (Homo sapiens), 243 nM (active); in assay [5], 1.93 µM (active); in assay [6], “inactive and 1.93 µM (active)”. Further, the Potency is 26.8 µM (active) in assay [7]; 61.7 nM (active) and 668 nM (active) in [9]; 347 nM (active) and 1.33 µM (active) in [14]. Moreover, the Potency result in assay [2] and in assay [15] was “inactive” throughout.

With `COC(c1ccccc1)(c1ccccc1)[C@H](Oc1nc(C)cc(C)n1)C(=O)O`, the Potency entry (in [1]; in assay [2]; in assay [3]; in the assay with Aromatase (Homo sapiens); in [5]; in [15]) was “inactive” each time. Besides, the Potency result in [6], in assay [7], in assay [8], in [10], in assay [11] and in [13] was “inactive” in each case. The Potency entry in [14] is “inactive”.

For `CCCC(=O)c1ccccc1`, the Potency entry (in [1]; in assay [2]; in assay [3]; in assay [4]; in the assay with Aromatase (Homo sapiens); in [5]) was “inactive” each time. The Potency entry in assay [15], in [7], in assay [10], in [11], in assay [13] and in assay [14] was “inactive” each time.

As to `O=Nc1ccc(Nc2ccccc2)cc1`, the Potency in [1] was 4.35 µM (active) and 5.45 µM (active); in assay [16], 12.4 µM [inconclusive] (active) and 55 µM [activator] (active); in assay [18], 68.6 µM (active); in assay [5] it was 27.4 µM (active); in assay [7] it was 15.5 µM (active); in assay [10] it was 3.06 µM (active). Besides, the Potency in assay [12] was 34.7 µM (active); in assay [14], 43.9 µM (active) and 38.9 µM (active). In addition, the Potency entry in [2], in assay [4], in assay [6] and in assay [11] was “inactive” in each case.

On to `Cc1ccc(S(=O)(=O)Oc2ccc(N=Nc3ccc(-c4ccc(N=Nc5c(O)ccc6cc(S(=O)(=O)O)cc(S(=O)(=O)O)c56)c(C)c4)cc3C)cc2)cc1`, for which the Potency in assay [1] is 10.9 µM (active); in assay [4] it was 30.8 µM (active) and 15.9 µM (active); in [5] it was 10.9 µM (active) and 10 µM (active); in [6], 9.73 µM (active) and 14.1 µM (active). The Potency result in assay [2], in assay [15], in assay [9], in [11], in [12] and in assay [13] was “inactive” in each case. Also, the Potency result in assay [14] is “inactive”.

In the case of `CC(=O)OCC1=C(C(=O)O)N2C(=O)[C@@H](NC(=O)Cc3cccs3)[C@H]2SC1`, the Potency entry (in [1]; in [2]; in assay [3]; in assay [4]; with Aromatase (Homo sapiens); in [5]) was “inactive” throughout. The Potency result in [15], in [6], in assay [7], in assay [8], in assay [9] and in assay [12] was “inactive” in each case. Besides, the Potency entry in assay [14] is “inactive”.
